Sa RN4220 lethal: S. aureus RN4220 growth inhibition. OD600, 16 h. inhibition, % (concentration not given with the values). 330,000 tested, 0.33% active. AID 1259311; in the data active = inhibition above about 85%
TcdB GH inh: inhibitors of Clostridioides difficile toxin B glycohydrolase. TcdB glycohydrolase enzymatic assay, plate reader. AID 652162. 350,000 tested, 0.24% active. P18177. inhibition, % at 9.99 µM; in the data active = inhibition above about 10%
ugtP null kill: growth inhibition of S. aureus ugtP deletion strain | AID 1259309 | S. aureus RN4220 ugtP deletion, OD600 growth, 16 h | 330,000 tested, 0.54% active | growth inhibition, % (test concentration not listed); in the data active = growth inhibition above about 68%
BH1578 lux ind: induces V. cholerae light production without autoinducers. V. cholerae BH1578 lux reporter, luminescence, 6 h. activation, % at 18.7 µM. 350,000 tested, 0.16% active; in the data active = activation mostly above about 9.7%, no sharp cut-off
Numbers stand for hits; – = inactive; · = no result given; + = active, no number. Compounds with a hit are over-represented: about 0.67% of the library has one in this group of screens.

SMILES | Sa RN4220 lethal | TcdB GH inh | ugtP null kill | BH1578 lux ind
COC(=O)c1cc(COc2ccc3oc(C)c(C(=O)OC(C)C)c3c2)c(C)o1 | – | · | 96 | –
CCCCCn1c(=O)c(C(=O)Nc2ccccc2S(N)(=O)=O)c(O)c2ccccc21 | 100 | – | 100 | –
CC(C)(C)C1CCC(=O)N(C(CN=[N+]=[N-])Cc2ccccc2)CC1 (stereo not given) | – | · | – | ·
CC[C@@H](C)[C@@H]1CN([C@@H](CN2CCC[C@H]2CN2C(N)=NC[C@H]2C(C)C)C(C)C)C(=N)N1CCc1ccc(Cl)c(Cl)c1 | 101 | · | 101 | –
CCOC(=O)c1c(C)sc2c1N(C(=O)CCl)c1cc(Cl)ccc1S2 | – | · | 92.8 | –
C=CCOC(=O)C1=C(C)NC(SC)=C(C#N)C1c1ccc(OCC)cc1 (stereo not given) | – | – | 91 | –
COc1ccc(C2C(C(=O)N3CCCCC3)c3ccccc3C(=O)N2C)cc1 (stereo not given) | – | · | – | –
CCn1c(O)c(C2=c3ccccc3=NC2=O)c2cc(Br)ccc21 | 100 | – | 101 | ·
N#CC(C#N)=C1C=CC=CN1/C(=C\c1ccco1)C(=O)c1ccc(Br)cc1 | 98.7 | · | 98.4 | –
N#CC1=C(N)C(C#N)(C#N)C(c2cccnc2)C2CC(c3ccccc3)CC=C12 (stereo not given) | – | · | – | 25.0
CCc1ccc(C(=O)Nn2c(C)nc3ccccc3c2=O)cc1 | – | – | – | –
COc1cccc(C=C(C(=O)OCC(=O)NCC2CCCO2)c2ccccc2)c1 (stereo not given) | – | · | – | ·
CCN(CC)S(=O)(=O)c1ccc(NC(=S)NC(=O)CC(C)C)cc1 | – | – | 89.0 | –
Cc1ccc(-c2c(C(=O)NN=Cc3sccc3C)nnn2-c2nonc2N)cc1 | 94 | · | – | ·
C=C(C)C(=O)Nc1cccc(C2=NOC3(C2)CC(C(N)=O)N(C(=O)c2cc([N+](=O)[O-])cc([N+](=O)[O-])c2)C3)c1 (stereo not given) | – | · | – | ·
COC(=O)C1=C(c2ccc(-c3ccccc3)c(F)c2)CC2CCC1N2C(=O)NCc1cccc2ccccc12 (stereo not given) | – | · | – | ·
CSc1nc(Cl)cc(Nc2ccc(O)cc2)n1 | – | 14.9 | – | –
CCC(=O)Nc1cccc(C2=NOC3(C2)CC(C(N)=O)N(C(=O)c2ccc(OC)cc2)C3)c1 (stereo not given) | – | · | – | ·
CC(C)OC(=O)C1C2C=CC3(CN(C(C)c4ccc(Br)cc4)C(=O)C13)O2 (stereo not given) | – | – | – | –
COc1ccccc1NC(=O)c1ccc(NC(=O)COC(=O)c2ccc(O)cc2)cc1 | – | – | – | –
COc1ccc(Cl)cc1NC(=O)COC(C)=O | – | – | – | –
C[C@@H]1CN([C@H](C)CO)C(=O)c2cccc(NC(=O)Nc3ccc4c(c3)OCO4)c2O[C@@H]1CN(C)S(=O)(=O)c1ccccc1 | · | – | · | ·
CC(=O)C[C@H]1c2ccccc2S(=O)(=O)N1C1CCCCC1 | · | 14 | · | –
CCCCNC(=O)OC1CC2CCN3C(=O)CCC(C)(C)C(C1)C23 (stereo not given) | – | · | – | ·
COc1c(N2CCN(C(=S)NC3CC4CCC3C4)C(C)C2)c(F)cc2c(=O)c(C(=O)O)cn(C3CC3)c12 (stereo not given) | 100.4 | – | 100.1 | –
SMILES | Sa RN4220 lethal | TcdB GH inh | ugtP null kill | BH1578 lux ind
Cc1cc2c(cc1S(=O)(=O)Nc1ccc(OC(F)(F)F)cc1)OCC(=O)N2 | – | – | 91.7 | –
Oc1ccc(-c2nc3cnccn3c2Nc2ccc3c(c2)OCCO3)cc1 | – | 20.2 | – | –
O=C(C1=CC(c2ccc3c(c2)OCO3)CC(OCCCCO)O1)N1CCOCC1 (stereo not given) | – | · | – | ·
CCN(CC)C(=O)c1[nH]cnc1C(=O)NC(C)C(=O)OC(C)(C)C (stereo not given) | – | · | – | ·
O=C(CSc1ccc(Cl)cc1)NN=Cc1ccc([N+](=O)[O-])o1 | – | · | 99.8 | ·
Nc1ccc(S(=O)(=O)Nc2cnc3ccccc3n2)cc1 | – | – | 91.0 | –
N#CC(=NNc1ccc(Cl)cc1)C(=O)c1ccsc1 | 100 | · | 99 | ·
O=C(Nc1cccc(C(F)(F)F)c1)c1cccnc1N1CCN(c2ccccc2)CC1 | – | · | 92 | –
COc1ccc(CNC(=S)Nc2ccc(OC)cc2)cc1 | – | · | – | –
COc1ccccc1/C=C\C=Nn1c(-c2ccc(Cl)cc2Cl)n[nH]c1=S | – | · | – | ·
O=C(CCl)N(c1ccccc1)c1c[nH]c2ccccc12 | – | · | 90 | –
CC(=O)Nc1ccc(C2=CC(=O)CC(c3ccc(Cl)cc3)C2)cc1 (stereo not given) | – | · | – | ·
CCC[C@@H](CN1CCC[C@H]1CN1C(N)=NC[C@H]1C(C)C)N1C[C@@H](Cc2ccccc2)N(CCCC2CCCC2)C1=N | 100 | – | 101 | –
O=C(N/N=C/c1ccc([N+](=O)[O-])o1)c1ccccc1-n1cccc1 | · | – | · | –
CCOc1cc(C=NNC(=O)c2ccncc2)cc(Cl)c1OS(C)(=O)=O | – | · | – | ·
OCC[C@H]1C[C@H](O)[C@@H](O)[C@@]2(Cc3ccccc3CO2)O1 | · | 14 | · | –
CC(=O)c1ccc(NC(=O)CNCC(c2ccccc2)N(C)C)cc1 (stereo not given) | – | 15 | – | –
O=C(N/N=C/c1ccc([N+](=O)[O-])o1)c1ccc(NS(=O)(=O)c2cccs2)cc1 | · | – | · | –
COc1ccc(C2CC(C(F)(F)F)n3nc(C(=O)N(C)Cc4cn(C)nc4C)c(Cl)c3N2)cc1 (stereo not given) | – | · | – | +
CC(=NNC(=O)c1ccco1)c1ccc(C(=O)O)s1 | – | · | – | ·
Oc1ccc(-c2nccs2)cc1 | – | 21 | – | –
CC1CCCC(C)N1Cc1nc(Cc2ccccc2Cl)no1 (stereo not given) | – | · | – | ·
NNC(=O)CNC(=O)Nc1n[nH]c(=S)s1 | · | 10 | · | ·
CCOC(=O)Nc1ccc(OC(=O)Oc2ccc(NC(=O)OCC)cc2)cc1 | · | 11.6 | · | –
C/C(C=Nn1c(-c2n[nH]c3c2CCC3)n[nH]c1=S)=C\c1ccco1 | – | · | – | ·
SMILES | Sa RN4220 lethal | TcdB GH inh | ugtP null kill | BH1578 lux ind
COC(=O)C1=C(c2ccc(-c3ccccc3)c(F)c2)CC2CCC1N2C(=O)NCCO (stereo not given) | – | · | – | ·
CC1(C)C(O)CC[C@@]2(C)C1CC[C@]1(C)C2C(=O)C=C2C3C[C@@](C)(C(=O)O)CC[C@]3(C)CC[C@]21C (stereo not given in full) | – | · | 87 | ·
CCOc1cc(C=Nn2cnnc2)ccc1O | – | · | – | ·
Cc1cccc(NC(=O)CSc2nc(=O)n(CCCN3CCOCC3)c3c2CCCC3)c1 | – | – | – | –
O=C(Nc1cccc(NC(=O)c2c(F)cccc2F)n1)c1c(F)cccc1F | – | – | – | –
CC1CCc2c(N3CCC(O)CC3)c(F)cc3c(=O)c(C(=O)O)cn1c23 (stereo not given) | 99.2 | – | 98.6 | –
O=C(CNc1cccc2ccccc12)N/N=C/c1ccc([N+](=O)[O-])o1 | · | – | · | –

Screening results: PubChem, several laboratories
